{"source": "the supplement of paper PMC4466140", "assay_in_all_cases": "SPOT peptide array binding signal intensity (averaged, normalized) (arbitrary units (background-subtracted, floor 0; scale differs between SH3 domains)); higher = stronger binding of the SH3 domain to the peptide", "key": {"ScBbc1": {"biological_target": "ScBbc1", "method_in_brief": "(§1)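 E. coli BL21(DE3) was used to express GST-fused SH3 domains from four yeast species, which were then purified on glutathione Sepharose. These were incubated at 10 μg/ml in TBS-based blocking buffer overnight at 4°C on cellulose membranes carrying synthetic 15-mer peptides, in which cysteines were replaced by serines. Binding signal is the replicate average of normalized, background-subtracted spot intensity, in arbitrary units that differ between domains.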"}, "ScBem1-D1": {"biological_target": "ScBem1-D1", "method_in_brief": "as §1"}, "ScBzz1-D1": {"biological_target": "ScBzz1-D1", "method_in_brief": "as §1"}, "ScBzz1-D2": {"biological_target": "ScBzz1-D2", "method_in_brief": "as §1"}, "ScCyk3": {"biological_target": "ScCyk3", "method_in_brief": "as §1"}, "ScFus1": {"biological_target": "ScFus1", "method_in_brief": "as §1"}, "ScHof1": {"biological_target": "ScHof1", "method_in_brief": "as §1"}, "ScHse1": {"biological_target": "ScHse1", "method_in_brief": "as §1"}, "ScLsb1": {"biological_target": "ScLsb1", "method_in_brief": "as §1"}, "ScLsb2": {"biological_target": "ScLsb2", "method_in_brief": "as §1"}, "ScLsb3": {"biological_target": "ScLsb3", "method_in_brief": "as §1"}, "ScLsb4": {"biological_target": "ScLsb4", "method_in_brief": "as §1"}, "ScMyo3": {"biological_target": "ScMyo3", "method_in_brief": "as §1"}, "ScMyo5": {"biological_target": "ScMyo5", "method_in_brief": "as §1"}, "ScNbp2": {"biological_target": "ScNbp2", "method_in_brief": "as §1"}, "ScPex13": {"biological_target": "ScPex13", "method_in_brief": "as §1"}, "ScRvs167": {"biological_target": "ScRvs167", "method_in_brief": "as §1"}, "ScSho1": {"biological_target": "ScSho1", "method_in_brief": "as §1"}, "ScSla1-D1-D2": {"biological_target": "ScSla1-D1-D2", "method_in_brief": "as §1"}, "ScSla1-D3": {"biological_target": "ScSla1-D3", "method_in_brief": "as §1"}, "SpAbp1-D1": {"biological_target": "SpAbp1-D1", "method_in_brief": "as §1"}, "SpBbc1": {"biological_target": "SpBbc1", "method_in_brief": "as §1"}, "SpBzz1-D1": {"biological_target": "SpBzz1-D1", "method_in_brief": "as §1"}, "SpBzz1-D2": {"biological_target": "SpBzz1-D2", "method_in_brief": "as §1"}, "SpCyk3": {"biological_target": "SpCyk3", "method_in_brief": "as §1"}, "SpHof1": {"biological_target": "SpHof1", "method_in_brief": "as §1"}, "SpHof1-2": {"biological_target": "SpHof1-2", "method_in_brief": "as §1"}, "SpHof1-3": {"biological_target": "SpHof1-3", "method_in_brief": "as §1"}, "SpHse1": {"biological_target": "SpHse1", "method_in_brief": "as §1"}, "SpLsb1": {"biological_target": "SpLsb1", "method_in_brief": "as §1"}, "SpLsb4": {"biological_target": "SpLsb4", "method_in_brief": "as §1"}, "SpMyo1": {"biological_target": "SpMyo1", "method_in_brief": "as §1"}, "SpNbp2": {"biological_target": "SpNbp2", "method_in_brief": "as §1"}, "SpPex13": {"biological_target": "SpPex13", "method_in_brief": "as §1"}, "SpRvs167": {"biological_target": "SpRvs167", "method_in_brief": "as §1"}, "SpSla1-D1-D2": {"biological_target": "SpSla1-D1-D2", "method_in_brief": "as §1"}, "SpSla1-D3": {"biological_target": "SpSla1-D3", "method_in_brief": "as §1"}}}
{"binder": "NMLKKKPLKKPLKRF", "values": [{"measurement": "SPOT peptide array binding signal intensity", "setting": "ScBbc1", "value": 1.5}, {"measurement": "SPOT peptide array binding signal intensity", "setting": "ScBem1-D1", "value": 31}, {"measurement": "SPOT peptide array binding signal intensity", "setting": "ScBzz1-D1", "value": 10}, {"measurement": "SPOT peptide array binding signal intensity", "setting": "ScBzz1-D2", "value": 22}, {"measurement": "SPOT peptide array binding signal intensity", "setting": "ScCyk3", "value": 28}, {"measurement": "SPOT peptide array binding signal intensity", "setting": "ScFus1", "value": 648}, {"measurement": "SPOT peptide array binding signal intensity", "setting": "ScHof1", "value": 0.25}, {"measurement": "SPOT peptide array binding signal intensity", "setting": "ScHse1", "value": 1740}, {"measurement": "SPOT peptide array binding signal intensity", "setting": "ScLsb1", "value": 1}, {"measurement": "SPOT peptide array binding signal intensity", "setting": "ScLsb2", "value": 1}, {"measurement": "SPOT peptide array binding signal intensity", "setting": "ScLsb3", "value": 340}, {"measurement": "SPOT peptide array binding signal intensity", "setting": "ScLsb4", "value": 94}, {"measurement": "SPOT peptide array binding signal intensity", "setting": "ScMyo3", "value": 2}, {"measurement": "SPOT peptide array binding signal intensity", "setting": "ScMyo5", "value": "≤ 0"}, {"measurement": "SPOT peptide array binding signal intensity", "setting": "ScNbp2", "value": 552}, {"measurement": "SPOT peptide array binding signal intensity", "setting": "ScPex13", "value": 194}, {"measurement": "SPOT peptide array binding signal intensity", "setting": "ScRvs167", "value": 7}, {"measurement": "SPOT peptide array binding signal intensity", "setting": "ScSho1", "value": 1720}, {"measurement": "SPOT peptide array binding signal intensity", "setting": "ScSla1-D1-D2", "value": 616}, {"measurement": "SPOT peptide array binding signal intensity", "setting": "ScSla1-D3", "value": 261}, {"measurement": "SPOT peptide array binding signal intensity", "setting": "SpAbp1-D1", "value": 1740}, {"measurement": "SPOT peptide array binding signal intensity", "setting": "SpBbc1", "value": 4.25}, {"measurement": "SPOT peptide array binding signal intensity", "setting": "SpBzz1-D1", "value": 279}, {"measurement": "SPOT peptide array binding signal intensity", "setting": "SpBzz1-D2", "value": 48.2}, {"measurement": "SPOT peptide array binding signal intensity", "setting": "SpCyk3", "value": 7.5}, {"measurement": "SPOT peptide array binding signal intensity", "setting": "SpHof1", "value": 134}, {"measurement": "SPOT peptide array binding signal intensity", "setting": "SpHof1-2", "value": 26}, {"measurement": "SPOT peptide array binding signal intensity", "setting": "SpHof1-3", "value": 804}, {"measurement": "SPOT peptide array binding signal intensity", "setting": "SpHse1", "value": 772}, {"measurement": "SPOT peptide array binding signal intensity", "setting": "SpLsb1", "value": 31.8}, {"measurement": "SPOT peptide array binding signal intensity", "setting": "SpLsb4", "value": 388}, {"measurement": "SPOT peptide array binding signal intensity", "setting": "SpMyo1", "value": 21.8}, {"measurement": "SPOT peptide array binding signal intensity", "setting": "SpNbp2", "value": 536}, {"measurement": "SPOT peptide array binding signal intensity", "setting": "SpPex13", "value": 73.5}, {"measurement": "SPOT peptide array binding signal intensity", "setting": "SpRvs167", "value": 15.8}, {"measurement": "SPOT peptide array binding signal intensity", "setting": "SpSla1-D1-D2", "value": 9}, {"measurement": "SPOT peptide array binding signal intensity", "setting": "SpSla1-D3", "value": 106}]}
